These results are taken from PubChem BioAssay (NCI).

“And” between values parts separate entries of the source, which are not always exact repeats. Equal entries are not always repeated. About 83,000 compounds went through this panel and 20% of them were active in at least one assay; those are over-represented in the sample as a whole.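 Cell lines were cultured in 96-well plates, exposed to a single compound concentration, and assessed for percent growth 48 hours later.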 Unmarked numbers belong to inactive results. The source made the active and inactive calls. How the source made its calls: active means growth percent below 10; inactive means the rest.

For this experiment, the system named is MDA-MB-468 breast. Nature of the experiment: NCI-60 one-dose screen, 48 h (100 = growth as untreated, 0 = no growth, -100 = all killed). As to conditions: 10 µM unless noted.
Take `CN(C)c1ccc([N+](=O)[O-])c([N+](=O)[O-])c1`: the growth was 110% and 95.6%.

With `O=C(NC(Cl)=C(Cl)Cl)P(=O)(c1ccccc1)c1ccccc1`, the growth was 101%.

As to `Cc1cnc(/C=C/C(=O)O)cc1-c1cc2c(cc1C)C(C)(C)CCC2(C)C`, the growth is 95.4%.

Turning to `COc1cc2c(c(OC)c1OC)-c1ccc(O)cc1[C@@H](NC(C)=O)CC2`, the growth is -20.9% (active) and -7.5% (active).

Take `O=CC1(c2ccccc2)CCN(Cc2ccccc2)CC1`: the growth is 103%.

With `CC[C@H](C)[C@H](NC(=O)C12C3C4C1C1C2C3C41NC)C(=O)N(C)[C@H](C[C@@H](OC(C)=O)c1nc(C(=O)N[C@@H](Cc2ccccc2)C[C@H](C)C(=O)OC)cs1)C(C)C` (stereo not given in full), the growth is 1.25% (active).

In the case of `CCOC(=O)Nc1cc(Cl)c([N+](=O)[O-])c(NC(=O)OCC)n1`, the growth is 87.2%.

Turning to `C/C=C/CC(C)C(O)[C@H](NC(=O)[C@@H]1CCCN1C(=O)C(C)(C)NC(=O)CCCCCCCCC)C(=O)NC(C)(C)C(=O)N[C@@H](CCC(N)=O)C(=O)N[C@H](CCC(N)=O)C(=O)NC(C)(C)C(=O)NC(C)(C)C(=O)N[C@@H](CCC(N)=O)C(=O)N[C@H](CC(C)C)C(=O)N[C@H](CO)CC(C)C` (stereo not given in full), the growth is -75.9% (active) and -84.9% (active).

Consider `CC1(C)N(Nc2ccccc2)C(=O)C2CCCN21` (stereo not given), for which the growth is 79.2%.

In the case of `CC(=O)O[C@H]1CC[C@H]2[C@@H]3CC=C4c5nc(-c6ccccc6)sc5CC[C@]4(C)[C@H]3CC[C@]12C`, the growth is 57.2%.

As to `CCN(CCO)C(Cc1ccccc1)c1ccccc1` (stereo not given), the growth is 96%.

Regarding `COc1ccc(NC([Se])=NC23CC4CC(CC(C4)C2)C3)cc1`, the growth was -15.6% (active).

Consider `O=[N+]([O-])c1cc(I)cc([N+](=O)[O-])c1`, for which the growth is 88.2%.

With `CN1CCN(c2ccc(Cl)cc2)CC1`, the growth was 71.1%.

Turning to `N#Cc1ccc(Cl)cc1`, the growth was 123%.

As for `Nc1nc(N)c(-c2ccc(Cl)c(Cl)c2)c(/C=C/c2ccc(S(=O)(=O)F)cc2)n1`, the growth is 103%.

Consider `CC(C)(C)N(Cc1ccccc1)N=O`, for which the growth was 93.2%.

As to `N#CC(C#N)=Cc1ccc2ccccc2c1`, the growth is 105%.

Regarding `COc1ccc(/C(C)=C(\c2ccc(OCCN3CCOCC3)cc2)c2ccc(OC(=O)Cc3ccccc3)cc2)cc1`, the growth was 104%.

With `O=C(CBr)Nc1ccccc1`, the growth was 108%.

`COC(=O)[C@H](C[C@H](Cc1ccccc1)NC(=O)c1csc([C@@H](C[C@H](C(C)C)N(C)C(=O)[C@@H](NC(=O)[C@H]2CCCCN2C)C(C)C)OC(C)=O)n1)NC(=O)OCc1ccccc1`: the growth is 0.51% [8.5 µM] (active).

With `COc1cc([C@@H]2c3cc4c(c(O)c3C[C@H]3COC(=O)[C@@H]32)OCO4)cc(OC)c1OC`, the growth is 5.12% (active).

In the case of `COc1ccc(CN2CCN(Cc3ccccc3)CC2)c(O)c1`, the growth was 75.5%.

Consider `Clc1ccc(CO/N=C(\Cn2ccnc2)c2ccc(Cl)cc2Cl)c(Cl)c1`, for which the growth was -24.5% (active).

As to `CN1CCN(C(=O)COc2ccc(/C=C3\CC4C5CC=C6CC(Cl)CCC6(C)C5CCC4(C)C3=O)cc2)CC1` (stereo not given), the growth is 66.6%.

Take `CC1(C)N=C(N)N=C(N)N1c1ccc(CCC(=O)Nc2ccc(S(=O)(=O)F)cc2)c(Cl)c1`: the growth is 64.2%.

As to `COc1ccc2c(c1)C1(C)CCN(C)CC(C1)C2O` (stereo not given), the growth is 101%.

Regarding `N#CC1c2ccccc2C=CN1C(=O)c1ccc(N(CCCl)CCCl)cc1` (stereo not given), the growth is 79.7%.

For the compound `COc1cccc2c1c(C(=O)c1ccco1)cn2Cc1ccc(F)cc1`, the growth is 103%.

`COC(=O)[C@H](Cc1ccccc1)NNC(=O)c1csc([C@@H](C[C@H](C(C)C)N(C)C(=O)[C@@H](NC(=O)[C@H]2CCCCN2C)C2CC2)OC(C)=O)n1`: the growth was -11.2% (active).

As for `ClCCN(CCCl)c1ccc(/C=C\c2ccnc3ccccc23)cc1`, the growth is 46.1%.

In the case of `Fc1ccc2c(c1)c(-c1nc(-c3c[nH]c4ncccc34)cs1)cn2CCN1CCOCC1`, the growth is 43.8%.

For the compound `CC12CCC(=O)C=C1C(O)CC1C2CCC2(C)C(O)CCC12` (stereo not given), the growth is 104%.

On to `CC1(C)N=C(N)N=C(N)N1c1ccc(CCCCc2ccc(Cl)cc2S(=O)(=O)F)c(Cl)c1`, for which the growth was -22.1% (active).

Regarding `COC(=O)[C@@H](C)C[C@H](Cc1ccccc1)NC(=O)c1csc([C@@H](C[C@H](C(C)C)N(C)C(=O)[C@@H](NC(=O)[C@H]2CCCCN2C)C2CC2)OC(C)=O)n1`, the growth was 0.846% (active).
